Consider 37 molecules from PubChem BioAssay (NCI).

About 83,000 compounds went through this panel and 20% of them were active in at least one assay; those are over-represented in the sample as a whole.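 Cells were grown in 96-well plates and exposed to the test compound at a single concentration for 48 hours; results are reported as percent growth, with values below 10 considered active.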 Calls of active or inactive are those of the source.

The test system of the first experiment is HS 578T breast. The experiment is described as follows: NCI-60 one-dose screen, 48 h (100 = growth as untreated, 0 = no growth, -100 = all killed). Particulars: 1 µM.
Regarding `CC/C(=C(/c1ccc(O)cc1)c1ccc(OCCN(C)C(=O)COCCOCCNC(=O)c2ccc3c(c2)CN([C@@H]2CCC(=O)NC2=O)C3=O)cc1)c1ccccc1`, the growth was 70.9% (inactive). In the case of `CC/C(=C(/c1ccc(O)cc1)c1ccc(OCCN(C)C(=O)CCOCCNC(=O)Cc2ccc3c(c2)CN([C@@H]2CCC(=O)NC2=O)C3=O)cc1)c1ccccc1`, the growth is 61.4% (inactive). Consider `CC/C(=C(/c1ccc(O)cc1)c1ccc(OCCN(C)C(=O)COCCOCCNC(=O)Cc2ccc3c(c2)CN([C@@H]2CCC(=O)NC2=O)C3=O)cc1)c1ccccc1`, for which the growth is 64.8% (inactive). Consider `CC/C(=C(\c1ccc(O)cc1)c1ccc(OCCNC)cc1)c1ccccc1`, for which the growth is 94.8% (inactive). As for `CC/C(=C(\c1ccc(O)cc1)c1ccc(OCCN(C)C(=O)CCOCCNC(=O)c2ccc3c(c2)CN([C@@H]2CCC(=O)NC2=O)C3=O)cc1)c1ccccc1`, the growth is 75.9% (inactive). Consider `CC/C(=C(\c1ccc(O)cc1)c1ccc(OCCN(C)C(=O)COCCNC(=O)Cc2ccc3c(c2)CN([C@@H]2CCC(=O)NC2=O)C3=O)cc1)c1ccccc1`, for which the growth is 48.7% (inactive).

The experiment is the same for the next values; noted with them: 10 µM.
Turning to `CC/C(=C(/c1ccc(O)cc1)c1ccc(OCCN(C)C(=O)COCCOCCNC(=O)c2ccc3c(c2)CN([C@@H]2CCC(=O)NC2=O)C3=O)cc1)c1ccccc1`, the growth was 53.9% (inactive). For the molecule `CC/C(=C(/c1ccc(O)cc1)c1ccc(OCCN(C)C(=O)CCOCCNC(=O)Cc2ccc3c(c2)CN([C@@H]2CCC(=O)NC2=O)C3=O)cc1)c1ccccc1`, the growth was 30.4% (inactive). For `CC/C(=C(/c1ccc(O)cc1)c1ccc(OCCN(C)C(=O)COCCOCCNC(=O)Cc2ccc3c(c2)CN([C@@H]2CCC(=O)NC2=O)C3=O)cc1)c1ccccc1`, the growth is 19.1% (inactive). In the case of `CC/C(=C(\c1ccc(O)cc1)c1ccc(OCCNC)cc1)c1ccccc1`, the growth was 80.5% (inactive).

Regarding `CC/C(=C(\c1ccc(O)cc1)c1ccc(OCCN(C)C(=O)CCOCCNC(=O)c2ccc3c(c2)CN([C@@H]2CCC(=O)NC2=O)C3=O)cc1)c1ccccc1`, the growth was 69.3% (inactive). Still for that read-out and setting: as for `CC/C(=C(\c1ccc(O)cc1)c1ccc(OCCN(C)C(=O)COCCNC(=O)Cc2ccc3c(c2)CN([C@@H]2CCC(=O)NC2=O)C3=O)cc1)c1ccccc1`, the figure is 7.64% (active).

Still in this experiment, the particulars now being: 10 µM unless noted.
`O=C(Nc1ccc(S(=O)(=O)N2CCCCC2)cc1)C(Cl)Cl`: the growth is 119% (inactive). `O=C(c1ccc(Cl)cc1)C1[C@H](c2ccccc2Cl)[C@@H](c2ccccc2)NC12C(=O)Nc1ccccc12` (stereo partly drawn): the growth is -38.3% (active).

For the molecule `O=C(c1ccc(O)cc1)C1[C@H](c2ccc(Cl)cc2)[C@@H](c2ccccc2)NC12C(=O)Nc1ccccc12` (stereo partly drawn), the growth was -11.8% (active).

For the molecule `Cc1ccc2nc(SCc3ccccc3F)n(-c3ccccc3)c(=O)c2c1`, the growth was 96.3% (inactive).

Consider `CCCCNc1ccc2c3c(cccc13)C(=O)N(NCC(O)COc1ccc3c(C)cc(=O)oc3c1)C2=O` (stereo not drawn), for which the growth is 80.7% (inactive). For the molecule `c1n[nH]cc1-c1nc2ccc3[nH]ncc3c2c2c1CC1(CC2)COC1`, the growth is 0.359% (active).

Turning to `CCN1CCN(Cc2ccc(C(=O)Nc3cccc(Nc4ccc5c(OC)cccc5n4)c3)cc2C(F)(F)F)CC1`, the growth was -16.4% (active). With `O=C(NN1C(=O)/C(=C/C=C/c2ccc([N+](=O)[O-])o2)SC1=S)c1ccc([N+](=O)[O-])cc1`, the growth was -27.3% (active). For `C=CCn1c(O)c(N=Nc2nc(-c3cc4ccccc4oc3=O)cs2)c2ccccc21`, the growth is 27.5% (inactive). Consider `CCCCCCCCCCCCCCCCCC(=O)Nc1ccc(OC)cc1`, for which the growth is 101% (inactive). As to `Cn1cc(-c2cc(N)n3nc(-c4c[nH]c5ccc(Cl)cc45)cc3n2)c2cc(Br)cnc21`, the growth is -16.2% (active). On the same count and under the same terms, as for `COC(=O)c1ccc(-c2c(-c3ccccc3)c(F)c3oc(C(=O)OC)c(N)c3c2-c2ccccc2)cc1`, the figure is 91.1% (inactive); as for `COc1ccc(-c2nc3ccccc3n2CC(=O)N=Nc2c(O)[nH]c3ccc(Br)cc23)cc1`, 68.7% (inactive); as for `O=C(N/N=C/c1c[nH]c2ccccc12)Nc1ccccc1Cl`, 8.49% (active). As to `COc1ccc(CCC2NCCc3c(Br)c4c(c(OC)c32)OCO4)cc1` (stereo not drawn), the growth was 8.95% (active). Still for that read-out and setting: as for `CN(C)c1nc(NCCNS(=O)(=O)c2ccc(C(=O)/C=C/c3ccc(Cl)cc3)cc2)nc(N2CCOCC2)n1`, the figure is 62% (inactive). On the same count and under the same terms, as for `COc1ccccc1NC(=O)N/N=C/c1c[nH]c2ccccc12`, the figure is 23.8% (inactive); as for `O=C1/C(=C/c2cnc(-c3ccccc3)s2)SC(=S)N1Cc1ccc2c(c1)OCO2`, 31.5% (inactive); as for `N#CC1=C(c2cccs2)Nc2c(c(-c3ccccc3)nn2-c2ccccc2)C12C(=O)Nc1ccccc12` (stereo not drawn), 4.59% (active). With `COc1ccc2[nH]c(=O)cc(-n3ncc(C(=O)/C=C/c4cc(OC)c(OC)c(OC)c4)c3C)c2c1`, the growth was 57.3% (inactive). Consider `C[C@H](NC(=O)c1ccc2c(-c3ccc(C(F)(F)F)cc3)cccc2c1)c1ccccn1`, for which the growth was 53.2% (inactive). Take `Cn1cc(Nc2ncnc(-c3ccc(N4CCCC4)c(C#N)c3)n2)cn1`: the growth was 41.3% (inactive). Turning to `CCCCCCCCc1cccc(CC(=O)Nc2ccc(C)cc2C(=O)O)c1`, the growth was 89.8% [25 µM] (inactive). As to `O=C1CCC(N2C(=O)c3cccc(NCCCCCC(=O)N4CCN(c5ccc6nc7c(nc6c5C(F)(F)F)C(=O)c5ncccc5C7=O)CC4)c3C2=O)C(=O)N1` (stereo not drawn), the growth was -11.5% (active). Consider `CN1C(=O)/C(=C\C(=O)c2cc3ccccc3oc2=O)c2ccccc21`, for which the growth was 57.3% (inactive). As to `Cc1ccc2nc(NC(=O)Nc3cccc(Cl)c3)sc2c1`, the growth is 116% (inactive). With `O=C1Nc2ccccc2/C1=C\c1ccc(OCC(=O)c2ccc(Br)cc2)cc1`, the growth was 84.5% (inactive). As for `COc1ccc2[nH]cc(-c3cc(N)n4nc(-c5c[nH]c6ccccc56)cc4n3)c2c1`, the growth is 37.2% (inactive). In the case of `Cn1cc(-c2cc(N)n3nc(-c4c[nH]c5ccc(Cl)cc45)cc3n2)c2cccnc21`, the growth is -26.2% (active).

Turning to `Cc1ccc(-c2cc(C(=O)N=Nc3c(O)[nH]c4ccc(F)cc34)c3ccccc3n2)cc1`, the growth was 32.1% (inactive).

Turning to `O=C(NN1C(=O)/C(=C/C=C/c2ccc([N+](=O)[O-])o2)SC1=S)c1ccncc1`, the growth was -11% (active).
